Each structure is given as a SMILES string. Out of some 69,000 compounds screened, about 8,600 (12%) showed an effect of 50% or more. Shown is part of a subset that was picked to be rich in strong results.

This test concerns Plasmodium berghei. The test is described as follows: Screen against P. berghei liver stage (PbLuc), transformed with Luciferase, at 10uM. The class given is functional, HepG2. The note with it: tested at 10 uM.
Turning to `Cc1nc(CN(C)C2CCN(Cc3nc4ccccc4n3C)C2)no1` (configuration not stated), the INHIBITION came out at 48.2%.

Take `Cn1cc(C2COC3(CCN(C(=O)c4cnccn4)CC3)C2)cn1` (configuration not stated): the INHIBITION amounted to 39.2%. The same measure for `CCn1ccnc1CN1CCCN(C(=O)c2csc(C)n2)CC1`: -1.55%; for `COCC1CC2(CCN(CC3CC3)CC2)CN1c1ncccn1` (configuration not stated): 18.2%.

On to `CN1CCC2(COCc3cnc(N4CCOCC4)nc32)C1` (configuration not stated), for which the INHIBITION came out at 51.3%.

On to `CNC(=O)c1ccc(C2CN(C(=O)c3c[nH]nc3C)CCO2)nc1` (configuration not stated), for which the INHIBITION was found to be -20.2%. The same measure for `CC(C)(N)C(=O)N1CCCC(C(=O)c2ccc(C(C)(C)C)cc2)C1` (configuration not stated): 36.8%; for `O=C1COC2(CCN(Cc3ccc(F)cc3)CC2)CN1`: -7.35%; for `Cc1ncc(CN(C)C(=O)Nc2ccc(CN3CCOC3=O)cc2)s1`: 22.5%. The same measure for `Cn1ccc(NC(=O)Cc2ccccc2F)n1`: 57.1%; for `CCOc1ncccc1NC(=O)NC1CCCN(S(C)(=O)=O)C1` (configuration not stated): -2.19%.

With `CCN(C)S(=O)(=O)N1CCC(C(O)c2ccc(F)cc2)CC1` (configuration not stated), the INHIBITION stood at 51.1%. The same measure for `CC(C)C(=O)Nc1cccc(C(=O)Nc2ccccn2)c1`: 8.99%; for `CCOC(=O)c1nc(COc2c(C)occc2=O)no1`: 41.7%.

As to `CN(CCCc1cnn(C)c1)c1nccc(-c2cc(C(=O)O)ccn2)n1`, the INHIBITION is recorded as 21.2%. The figure for `Fc1ccccc1CN1CCC[C@@H](Cn2nnc(-c3cccs3)n2)C1` is 22.62%.

On to `CCn1cnnc1C1CCN(C(=O)COc2ccccc2OC)CC1`, for which the INHIBITION came to -41.6%. As to `COC1CCN(CCNc2ncc(Br)cc2C)CC1`, the INHIBITION is reported as 41.5%. The same measure for `CN(Cc1nc(-c2ccoc2)no1)C1CCCN(c2cccnn2)C1` (configuration not stated): 7.12%. For `COc1ccc(NC(=O)N2CCN(CCSc3ccccc3)CC2)cc1`, the INHIBITION is reported as -28.15%. The figure for `CCCc1nc(C(C)(C)NC(=O)C2CC(=O)N(CCOC)C2)no1` (configuration not stated) is -3.2%; for `CCOc1cc(Cl)ccc1CNC(=O)c1ccc(=O)n(C)c1` it is 39.3%; for `Cc1ccc(S(=O)(=O)N2CCC3(CC(C(=O)NCC(C)C)=NO3)C2)cc1` (configuration not stated) it is -10.2%. The same measure for `CN(C)Cc1cnc2n1CCN(C(=O)Cc1cccc(F)c1)CC2`: 37.9%; for `O=C1C[C@@H]2CC[C@H](CN1)N2C(=O)CCc1ccc2c(c1)OCO2`: 17.6%. The same measure for `CCC(=O)N1CCC2(CC1)CC(CC(=O)N(C)C)c1ccc(F)cc12` (configuration not stated): 51.2%; for `Cc1cc(C)n(CC(C)NCc2nncn2C2CCCCC2)n1` (configuration not stated): -47.9%. `CN1CCNC(=O)C12CCN(Cc1ccco1)CC2`: the INHIBITION came out at 36.9%. For the compound `CN(CC(C)(CO)CO)C(=O)Nc1cc(Cl)cc(Cl)c1`, the INHIBITION is 26.515%.

Consider `COc1ncccc1C(=O)N1CCC(Nc2ccc(C)nn2)CC1`, for which the INHIBITION is 33.7%.

For the compound `CCCSc1ncc(-c2nccn2CCO)cn1`, the INHIBITION was 35.1%. As for `Cc1cc(N(C)C)nc(C2COCCN2Cc2csc(C)n2)n1` (configuration not stated), the INHIBITION amounted to 39.3%. The figure for `COCCCN1Cc2cccc(NC(=O)C(C)(C)C)c2C1` is -21.1%. Turning to `CCc1ncnc2c1CCN(C(=O)c1cccn1C)CC2`, the INHIBITION is on record as 64.9%. The same measure for `NCCC(=O)NCC1(O)CCCN(c2ccnc3cccnc23)C1` (configuration not stated): 29.4%; for `CCc1n[nH]c(C2CN(Cc3nnc(C4CC4)o3)CCO2)n1` (configuration not stated): 13.3%. The same measure for `Cc1cc(C(=O)N2CCCN(Cc3cnn(C)c3)CC2)no1`: 27.335%; for `COCC(=O)N1CCC2(C1)c1ccccc1S(=O)(=O)N2CCC(C)C` (configuration not stated): -14.2%.

As to `CCN(C(=O)C1CCC1)C(c1cccnc1)c1ccc2c(c1)CCO2` (configuration not stated), the INHIBITION worked out at 66.2%. The same measure for `CC(C)c1cccc(N2CCCC3(CCC(=O)N(C4CC4)C3)C2)n1` (configuration not stated): 50.5%; for `Cc1ccc(CN2C[C@@H]3COC[C@H](NS(C)(=O)=O)[C@@H]3C2)o1`: 6.38%.

Take `Cc1ccc(N2CCO[C@H]3CN(Cc4nccs4)C[C@H]32)nn1`: the INHIBITION amounted to 25.2%. The same measure for `CN(C)CC(=O)N1CCC2(CC1)COCCN(Cc1ccncc1)C2`: 61.4%; for `CN(Cc1ccc(Cl)s1)C(=O)CN(C)C1CCCc2ccccc21` (configuration not stated): 85.9%; for `CS(=O)(=O)N1C[C@@H]2CCN(C(=O)c3cscn3)[C@@H]2C1`: 31.5%. The figure for `COCC1(CNc2cc(C(C)C)nc(N)n2)CC1` is 41.2%; for `Cc1cc(C)n(CC2CN(c3cnc4ccccc4n3)CCO2)n1` (configuration not stated) it is 29.7%; for `CCN(CC)S(=O)(=O)c1ccc(CNC(=O)N2CCC(C#N)CC2)cc1` it is 45.7%. Take `CN(Cc1ccco1)C(=O)CN1C(=O)c2cc(Cl)c(Cl)cc2C1=O`: the INHIBITION worked out at 39.2%. The figure for `CC(C)c1ncc2c(n1)CN(Cc1noc(-c3ccccc3)n1)CC2` is 45.7%; for `Cc1noc(C)c1CN1CCn2nc(CCC(=O)N3CCCC3)cc2C1` it is 19.3%. Consider `CN1CCOC(CN(C(=O)CCc2ccco2)c2nccs2)C1` (configuration not stated), for which the INHIBITION amounted to 43.3%.

Source of the values: ChEMBL document CHEMBL4513216, “Probing the Open Global Health Chemical Diversity Library for Multistage-Active Starting Points for Next-Generation Antimalarials” (ACS Infect Dis, 2020).
